Measured values from PubChem BioAssay AID2314 (National Center for Advancing Translational Sciences (NCATS), 2010).
In all, about 300,000 compounds went through this assay and about 37,000 (12%) were called active. For the sample, actives were picked, then their nearest neighbours and some compounds at random. A number with no mark means an inactive call. Rule as the data show it: active = max response mostly above about 13% (no sharp cut-off); inactive = mostly below about 14%.

Test: Cycloheximide Counterscreen for Small Molecule Inhibitors of Shiga Toxin; also: read at 38.3 µM for the half of the compounds with a filed dose; 0% is about no effect
Conditions: cell reporter, cycloheximide protein synthesis inhibition counterscreen; stronger effect = higher value

| Structure (SMILES) | max response |
| --- | --- |
| Cc1ccc(C(=O)N/C(=C\c2cn(C)c3ccccc23)C(=O)N2CCN(C)CC2)cc1 | 1.99% |
| COc1ccc(C2=NN(c3nc4ccccc4s3)C(=O)C2)cc1 | 25.8% (active) |
| O=C(Nc1ccc(N2CCOCC2)cc1)c1ccc2c(c1)OCO2 | 36.8% (active) |
| COc1ccc(N2CCN(C(=O)C3CCN(C(=O)c4ccccc4Cl)CC3)CC2)cc1 | 0.346% |
| Cc1cccn2c(=O)c3cc(C(=O)NC4CCCCC4)sc3nc12 | 7.47% |
| O=C(COC(=O)c1cc(=O)[nH]c2ccccc12)Nc1nc(-c2cccc(Br)c2)cs1 | 0.762% |
| COc1cc(SC)ccc1C(=O)Nc1nc(C)cs1 | -6.32% |
| CC(=O)Nc1ccc(S(=O)(=O)Nc2ccc(-c3ccc4nnc(C)n4n3)cc2)cc1 | -1.66% |
| CC(C)C(NC(=O)c1ccc(Cl)cc1)C(=O)O (stereo not drawn) | -2.96% |
| COc1ccc(Nc2ccc([N+](=O)[O-])cn2)cn1 | -2.61% |
| CC(=O)Nc1ccc(S(=O)(=O)Oc2ccc(Br)cc2C(=S)N2CCOCC2)cc1 | -3.27% |
| COc1ccc(CCN2C(=O)CC(N3CCC(C(N)=O)CC3)C2=O)cc1OC (stereo not drawn) | 3.18% |
| CC1CCN(c2oc(-c3ccccc3F)nc2C#N)CC1 | 28.8% (active) |
| CN(c1ccc(OCC(=O)OCC(=O)Nc2cccc([N+](=O)[O-])c2)cc1)S(=O)(=O)c1ccc(F)cc1 | 5.41% |
| CN(C)c1nc(=Nc2cccc(Cl)c2)ss1 | 24.1% (active) |
| O=C(/C=C/c1ccccc1)c1ccccc1O | 29.3% (active) |
| COCCn1c(N)c(NCc2ccccc2)c(=O)[nH]c1=O | -1.16% |
| COC(=O)c1ccccc1Sc1c(/C=N/OCc2ccc(Cl)cc2)c(C(F)(F)F)nn1C | 3.42% |
| COc1ccc(CC(=O)Nc2nc(-c3ccc(F)c(F)c3)cs2)cc1OC | -6.69% |
| CCCCCOc1ccc(CSC2=NCCN2)cc1[N+](=O)[O-] | 16.2% (active) |
| N#Cc1c(NC(=O)C2CCCO2)sc2c1CCCCC2 (stereo not drawn) | 48.6% (active) |
| CCc1ccc(S(=O)(=O)Nc2cc3c(cc2N2CCCCC2)n(C)c(=O)c(=O)n3C)cc1 | 3.05% |
| COc1ccccc1NC(=O)C1CCCN(c2cc(C)nc3ncnn23)C1 (stereo not drawn) | -3.74% |
| CCn1c(SCC(=O)N(C)C2CCS(=O)(=O)C2)nnc1-c1cccs1 (stereo not drawn) | -1.86% |
| CCOC(=O)Nc1ccc(NC(=O)OCC)cc1 | 38.2% (active) |

| Structure (SMILES) | max response |
| --- | --- |
| O=C(O)CCCn1c(=O)c2cccn2c2ccc(F)cc21 | -0.924% |
| CCOC(=O)N1CCN(Cc2nc3cc(NC(C)=O)ccc3n2C)CC1 | -2.56% |
| Cc1ccc(SCC(=O)Nc2ccc3c(c2)OCCO3)cc1 | 73.6% (active) |
| Oc1ccc(N=Cc2sc3ccccc3c2Cl)cc1 | 25.7% (active) |
| CCOC(=O)C1=C(CCc2ccccc2)NC(=O)NC1c1ccc2ccccc2c1 (stereo not drawn) | -1.16% |
| O=C(CCn1nnnc1CN1CCOCC1)N1CCC(c2ccccc2Cl)C1 (stereo not drawn) | -3.06% |
| Cc1ccc(F)c(NC(=O)CCOc2ccccc2C)c1 | 6.62% |
| Clc1ccc2nc(CSc3ccccc3)cn2c1 | 26.2% (active) |
| O=C(c1ccc(S(=O)(=O)N2CCOCC2)cc1)N1CCN(c2ccccc2)CC1 | -2.23% |
| O=C(c1cccnc1)N(c1cc2sc(=O)oc2c2ccccc12)S(=O)(=O)c1ccccc1 | -2.05% |
| COC(=O)c1c(NC(=O)CCCC(=O)O)sc2c1CCCCC2 | 1.25% |
| CCOC(=O)c1c(NC(=O)CSc2nccc(=O)[nH]2)sc(C)c1C | -2.23% |
| c1ccc(Cc2cc[n+](Cc3ccccc3)cc2)cc1 | -3.55% |
| COc1ccc(CNC(=O)C2CCN(C(=O)c3ccccc3)CC2)cc1 | 1.61% |
| Cn1nc(-c2ccccc2)c2cc([N+](=O)[O-])ccc21 | 1.38% |
| O=C(CSc1nc2ccc(Nc3nc(N4CCOCC4)nc(N4CCOCC4)n3)cc2s1)NCc1ccco1 | -3.23% |
| Cc1cc(N(C)C)nc(Cl)n1 | -9.03% |
| O=C(Nc1ccc(-c2csc(Nc3cccc(C(F)(F)F)c3)n2)cc1)c1cccc(C(F)(F)F)c1 | -4.63% |
| Cc1cc(C(=O)NNC(=O)CCC2CCCCC2)c(C)o1 | -7.16% |
| Nc1ccc(Nc2ccccc2)cc1 | -1.73% |
| NC(=O)c1ccc(Nc2ccc3c(c2)CCC3)c([N+](=O)[O-])c1 | -2.88% |
| COCCCNC(=O)/C=C/c1ccc(OCc2c(F)cccc2Cl)cc1 | -7.84% |
| COc1ccc(CSc2nnnn2-c2ccc(C(=O)O)cc2)cc1 | -3% |
| Cc1nc(-c2ccc(F)cc2)c(CC(=O)N2CCN(S(=O)(=O)c3ccc(F)cc3)CC2)s1 | -1.12% |
| COc1ccc(CNC(=O)/C(C#N)=C/c2cccc(OC)c2OC)cc1 | -1.4% |

| Structure (SMILES) | max response |
| --- | --- |
| CCOc1cc(C2/C(=C(/O)c3ccc(S(=O)(=O)N4CCCCC4)cc3)C(=O)C(=O)N2CCOC)ccc1O (stereo not drawn) | -6.09% |
| FC(F)(F)c1nc(-c2ccccc2)ncc1-c1nnnn1-c1ccccc1 | -1.17% |
| COc1cc(C(=O)N[C@@H](C)C(=O)NCc2ccco2)cc(OC)c1OC | -1.35% |
| CCn1cc(C(=O)N2CC=C(c3ccccc3)CC2)c(=O)c2ccc(C)nc21 | 7.37% |
| N#Cc1cccc(CN2CCC(=O)N(CCO)CC2)c1 | -1.61% |
| CCCCCc1ccc(-c2ccc(OCC)cc2)nc1 | 15.6% (active) |
| Cc1cccc(N(Cc2ccccc2)C(=O)c2ccccc2F)c1 | 13.7% |
| COc1ccc(NC(=S)NCCNC(C)=O)cc1 | 0.644% |
| COc1cccc(OCCCN2CCCCCC2)c1 | 10.5% |
| Brc1ccccc1/C=N/Nc1nc2ccccc2o1 | 35.3% (active) |
| CCn1c(CC(=O)Nc2ccccc2C)nnc1SCC(=O)NC1=NCCS1 | 7.82% |
| O=C(CN(Cc1ccccc1)C(=O)CCC(=O)Nc1ccccn1)NCCc1ccccc1 | -3.42% |
| CCCc1nc2ccccc2c(=O)n1/N=C/c1ccc(O)c(O)c1 | -1.03% |
| O=C1CCC(=O)N1c1ccc(NCCc2ccccc2F)c([N+](=O)[O-])c1 | 21.6% (active) |
| C=CCN(C(=O)Nc1ccc2c(c1)nc(C)n2C)c1ccccc1 | 32.3% (active) |
| COCCCNS(=O)(=O)c1cccc(S(=O)(=O)c2cccc(S(=O)(=O)NCCCOC)c2)c1 | -2.51% |
| Cc1ccc2[nH]c(=O)c(CN3CCCCC3)c(-c3ccccc3)c2c1 | -4.55% |
| Cc1n[nH]c(=O)n1-c1ccc(Oc2ccccc2)cc1 | 16.2% (active) |
| COC(=O)C1(C)NC(c2ccc(C)cc2)C2C(=O)N(c3ccc(F)cc3)C(=O)C21 (stereo not drawn) | 1.36% |
| COc1ccc(N(Cc2ccc(N(C)C)cc2)C(=O)c2ccc(S(C)(=O)=O)cc2)cc1 | -1.82% |
| COc1ccc(CN(C(=O)c2cccs2)c2nccs2)cc1OC | -2.68% |
| CCCC(=O)Nc1c(O)c2ccccc2[nH]c1=O | -3.15% |
| Cc1ccc(NC(=O)c2sccc2C)cc1[N+](=O)[O-] | 54.5% (active) |
| COc1ccc(OC)c(C(=O)c2coc3ccc(OC)cc23)c1 | -2.15% |
| CC(=O)C1=C(O)C(=O)N(c2cccnc2)C1c1ccc([N+](=O)[O-])cc1 (stereo not drawn) | -2.81% |

| Structure (SMILES) | max response |
| --- | --- |
| COc1cc(OC)c(C(=O)NC2CCCCCC2)cc1OC | -2.09% |
| CCOc1ccc2nc(NC(=O)c3cc([N+](=O)[O-])ccc3N3CCOCC3)sc2c1 | 11.9% |
| FC(F)(F)Oc1ccc(-c2cn3cccnc3n2)cc1 | 50.9% (active) |
| C(=N/N1CCN(c2ccccc2)CC1)/c1cccs1 | 36.9% (active) |
| CCc1[nH]nc(C(=O)N2CCCC(CO)(Cc3ccc(F)cc3F)C2)c1C (stereo not drawn) | -3.79% |
| Cc1ccc(NC(=O)/C(=C/c2ccc([N+](=O)[O-])cc2)NC(=O)c2ccccc2)cc1 | -3.41% |
| COc1ccccc1N1CC(C(=O)Nc2nnc(SCC(=O)NCC3CCCO3)s2)CC1=O (stereo not drawn) | 8.07% |
| COc1cccc(CSc2nc3nc(C)cc(C)n3n2)c1 | 3.55% |
| O=C(/C=C/c1cn(-c2ccccc2)nc1-c1ccc2c(c1)OCCO2)NCCCN1CCOCC1 | 13.7% |
| COc1ccc(CC(=O)Nc2ccc3c(c2)CCC3)cc1S(=O)(=O)N1CCOCC1 | 1.02% |
| Cc1ccc(NC(=O)C(=O)NCC2CCN(C(=O)c3cccc([N+](=O)[O-])c3)CC2)cc1 | 3.94% |
| Cc1cccn2c(CN(C)C3CCCc4ccccc43)c(C(=O)N3CCOCC3)nc12 (stereo not drawn) | -3.53% |
| CS(=O)(=O)N1CCN=C1SCc1ccc(F)cc1 | -2.32% |
| Cc1ccc(S(=O)(=O)N/N=C(\c2ccccc2)C2CC2)cc1 | -0.529% |
| Cc1c(CCC(=O)O)c(=O)oc2cc3occ(-c4ccccc4)c3cc12 | -1.34% |
| CCC1C/C(=C/c2cccs2)C(=O)/C(=C/c2cccs2)C1 (stereo not drawn) | -1.72% |
| NS(=O)(=O)c1ccc(CCNC(=O)CNC(=O)Cc2ccccc2)cc1 | 4.6% |
| COc1ccccc1N1CCN(C(=O)C(=O)N/N=C/c2ccccc2F)CC1 | -0.733% |
| CC(=NCc1ccco1)C1=C(O)c2ccccc2C1=O | 24.6% |
| CCOc1ccc(NC(=O)CN(C)CC(=O)Nc2cccc(Cl)c2C)cc1OCC | -1.94% |
| O=C(Nc1ccn(Cc2ccccc2)n1)c1cccc(F)c1 | 39% (active) |
| CC(C)(C)Nc1nc(-c2ccccn2)nc2ccccc12 | -2.46% |
| COc1ccccc1N1CC(C(=O)Nc2nnc(SCC(=O)NC(C)C)s2)CC1=O (stereo not drawn) | -0.494% |
